# FLuc modulator: inhibits or activates purified firefly luciferase, miR-21 counter-screen. purified FLuc, Km substrates, luminescence inhibition. Potency, µM (doses to about 57.5 µM), actives largely listed as inhibitors. 360,000 compounds, 6.9% hits; also: nearly all actives have a fitted effect of over 55% in size
# Target sequence (P08659 whole entry, looked up): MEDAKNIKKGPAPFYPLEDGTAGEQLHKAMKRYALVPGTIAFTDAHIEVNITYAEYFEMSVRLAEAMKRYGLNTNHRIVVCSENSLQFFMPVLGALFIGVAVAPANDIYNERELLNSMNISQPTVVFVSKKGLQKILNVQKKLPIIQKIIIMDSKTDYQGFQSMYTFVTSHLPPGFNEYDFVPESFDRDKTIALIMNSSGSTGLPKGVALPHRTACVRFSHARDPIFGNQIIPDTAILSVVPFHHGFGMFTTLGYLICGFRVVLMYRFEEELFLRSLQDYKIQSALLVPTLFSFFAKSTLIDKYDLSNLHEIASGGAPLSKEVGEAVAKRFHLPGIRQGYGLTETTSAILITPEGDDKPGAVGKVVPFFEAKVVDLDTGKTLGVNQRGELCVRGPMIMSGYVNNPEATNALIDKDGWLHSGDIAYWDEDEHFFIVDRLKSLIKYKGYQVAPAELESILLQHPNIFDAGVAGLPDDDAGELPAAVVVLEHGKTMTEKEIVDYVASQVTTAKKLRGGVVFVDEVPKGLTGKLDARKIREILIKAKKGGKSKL
#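 Purified P. pyralis luciferase, 10 nM final, with Km-level 10 uM D-luciferin and 10 uM ATP in 50 mM Tris acetate pH 7.5, 10 mM Mg acetate, 0.01% Tween-20, 0.05% BSA; 6-point qHTS titration about 60 µM downward; luminescence read.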
# Rab9 promoter act: Rab9 promoter activation; 320,000 compounds, 2.8% hits; Potency, µM (doses to about 9.22 µM), most hits filed as activators; AID 485297; Huh7 Rab9 promoter-luciferase reporter, luminescence, 24 h; also: nearly all actives have a fitted effect of over 60% in size
#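 Promoter activation is measured as luciferase luminescence in Huh7 cells stably transfected with a Rab9 promoter–luciferase construct, following 24 h compound exposure at 37 °C and 10 min reagent incubation at ambient temperature.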
# NPC1 prom act: activates the NPC1 promoter; 320,000 compounds, 2.4% hits; Potency, µM (series often up to 9.22 µM), most hits filed as activators; Huh7 NPC1 promoter luciferase reporter, 24 h; also: nearly all actives have a fitted effect of over 60% in size
#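 Luminescence from an NPC1 promoter-driven luciferase reporter in stably transfected Huh7 cells was measured after 24 h compound treatment at 37 °C, followed by 10 min ambient incubation with luciferase detection reagent.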
# ELG1 genotox: induces genotoxicity in HEK293T cells with luciferase-tagged ELG1; Potency, µM (titrated, usually from 46 µM), most hits filed as activators; AID 504466; HEK293T ELG1-luciferase reporter, luminescence, 16 h; 330,000 compounds, 1.3% hits; also: nearly all actives have a fitted effect of over 60% in size
#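 Luminescence read-out: rising ELG1-luciferase signal, reflecting elevated ELG1 protein under genetic stress, flags genotoxic compounds. Cells were treated for 16 hr at 37 °C before ONE-Glo detection.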
# KinaseGlo FLuc: Kinase-Glo luciferase inhibition (counter-screen) | 200,000 compounds, 0.28% hits | Potency, µM (top dose mostly 38.3 µM), actives largely listed as inhibitors | Q27757 | Kinase-Glo luciferase, ATP luminescence, 8 min | AID 1379; also: nearly all actives have a fitted effect of over 60% in size
#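 Compound is pinned into ATP-containing buffer (10 uM ATP, imidazole pH 7.2, 7 mM MgCl2). Kinase-Glo luciferase reagent is then added. Light output is recorded following an 8-min room-temperature incubation.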
# SMN2 splice enh: increases expression of the SMN2 splice variant; AID 1458; HEK293 SMN2-luciferase splicing reporter, luminescence, 30-36 h; 210,000 compounds, 2.8% hits; Potency, µM (titrated, usually from 46.1 µM), most hits filed as activators; also: nearly all actives have a fitted effect of over 55% in size
#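 HEK293 cells carry an SMN2 minigene-luciferase reporter in which exon 7 inclusion puts luciferase in frame. Cells were seeded at 2000 cells/well, attached for 10-12 hours, then exposed to compounds for 30-36 hours at 37C before ONE-Glo luminescence.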
# A number is an active result; 0 = inactive; ? = inconclusive; - = no result shown; [ ] = another dose, or the depositor's remark. Shown are actives, neighbours in structure and some others; about 7.5% of the full set was active somewhere. Calls follow the shape of the dose curve; as a rule, active = well fitted curve in the direction sought with a large enough effect; inconclusive = small, poorly fitted or top-dose-only effect, or another doubt; inactive = no such curve, though single readings can be large; an effect the other way counts as inactive or inconclusive.
SMILES,FLuc modulator,Rab9 promoter act,NPC1 prom act,ELG1 genotox,KinaseGlo FLuc,SMN2 splice enh
FC(F)(F)c1nc2ccc(SSc3ccc4nc(C(F)(F)F)[nH]c4c3)cc2[nH]1,-,-,-,-,0[7.66 µM],0[9.22 µM]
O=C(O)CCC(=O)NCCC1=c2ccccc2=N/C1=C\c1c(O)n(Cc2ccc(F)cc2)c(=S)[nH]c1=O,11µM,0,0,0,-,-
CCCCN1CC(O)=C(c2nc3ccccc3s2)C1=N,?,?,?,0,0,0
CCOc1ccc(NCc2cccn2-c2nnc(N3CCC(C(=O)NCC(C)c4ccccc4)CC3)s2)cc1 (stereo unspecified),0,-,-,-,-,0
COc1ccc(P2(=O)Nc3ccccc3N2)cc1,7.6µM,0,0,0,0,0
CCCCOc1ccc(CN2CCN(CCO)CC2)cc1,0,0,0,?,0,0
CCCCCCOc1ccc(CN2CCN(CCO)CC2)cc1,19µM,4µM,2.2µM,8.2µM,0,0
CCC1(CCSC(=N)N)C(=O)NC(=O)NC1=O,-,-,-,-,0[7.66 µM],0[9.22 µM]
CCOC(=O)CSc1ncnc2c1cnn2-c1ccccc1,12µM,0,0,0,0,?
O=C(c1ccco1)c1cn(Cc2ccc(Cl)cc2)c2ccccc12,?,0,0,0,0,0
O=C(O)C[C@H]1OCC=C2CN3CC[C@]45c6ccccc6N[C@@H]4[C@H]1[C@H]2C[C@H]35,-,-,-,-,0[7.66 µM],0[9.22 µM]
CCOc1ccc(C2CC(c3c(O)n(C)c(=O)n(C)c3=O)=NN2)cc1 (stereo unspecified),0.95µM,?,?,0,-,-
O=C1NC(=O)N(Cc2ccccc2Cl)C(=O)/C1=C/c1cccs1,15µM,0,0,?,0,0
Cc1cccn2c(=O)c3c(nc12)N1CCCCCC1C1(C3)C(=O)N(C)C(=O)N(C)C1=O (stereo unspecified),0,0,0,0,-,-
CCOC(=O)Cn1cc(C(=O)c2ccccc2)c2ccccc21,0,0,0,0,-,-
O=[As](O)(O)c1ccc(NCc2ccccc2)cc1,-,-,-,-,0[7.66 µM],0[9.22 µM]
COc1ccc(CCNc2nc3c(c(=O)n(C)c(=O)n3C)n2Cc2ccc(F)cc2)cc1OC,0,-,-,-,-,0
COc1ccc(CN2C(=O)NC(=O)/C(=C/c3ccc([N+](=O)[O-])o3)C2=O)cc1,19µM,0,0,0,0,0
COc1ccc(NC2=NCC(C)S2)cc1 (stereo unspecified),0,0,0,0,0,0
CSc1ccc2c(c1)c(CCN)c(C)n2Cc1ccccc1Cl,-,-,-,-,0[7.66 µM],0[9.22 µM]
Clc1nc(Cl)nc(Cl)n1,-,-,-,-,-,0
COC(=O)c1ccc(NC(=O)CSc2nc3ccc(N4C(=O)C5C6C=CC(C6)C5C4=O)cc3s2)cc1 (stereo unspecified),13µM,0,0,0,0,0
C[n+]1c(/C=C\c2ccc(O)c3ncccc23)[se]c2ccccc21,-,-,-,-,0[7.66 µM],0[9.22 µM]
O=c1[nH]c(O)c(N=Nc2ccc(SC(F)F)cc2)c(=O)[nH]1,2.4µM,?,0,0,-,-
COc1ccccc1N=Cc1c(O)n(C)c(=O)n(C)c1=O,7.6µM,0,0,0,?,0
O=c1c2ccccc2[se]n1-c1ccccc1,6µM,0,0,0,10µM,0
O=C(CSc1nnc(NC(=O)c2ccccc2F)s1)NCc1ccc(F)cc1,12µM,?,?,?,-,-
COc1ccccc1OCCCn1cc(C(=O)c2ccco2)c2ccccc21,17µM,0,?,0,0,0
O=C1NC(=O)N(Cc2ccc(F)cc2)C(=O)/C1=C/c1cccs1,?,0,0,?,0,0

# Screens deposited in PubChem BioAssay by National Center for Advancing Translational Sciences (NCATS).
